Laboratory results taken from PubChem BioAssay AID1159580 (chemical genetic matrix, 2015).
Among all 5,500 compounds or so, about 2,000 (36%) were called active. Not shown: some 18% with an inconclusive outcome. No stated cut-off is given here; in the data, active means normalized growth mostly below about 0.91 (no sharp cut-off); inconclusive means no clear call, values can overlap the other calls; inactive means mostly above about 0.92. Some of the results follow.

Assay: chemical genetic growth profiling, strain panel (AID 1159580);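 further: tested at 20 µM; growth read once vehicle control cultures reached saturation at 30 °C; 1 = growth at the plate median or of vehicle wells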
Conditions: growth OD

Measured: normalized growth

CC1O[C@@H](Oc2c(-c3ccc(O)c(O)c3)oc3cc(O)cc(O)c3c2=O)[C@H](O)[C@H](O)[C@H]1O (some centres not stated)
inactive: S. cerevisiae deletion strains, locus YJR075W, strain HOC1, stronger effect = lower value 0.996 | S. cerevisiae deletion strains, locus YKL009W, strain mrt4, stronger effect = lower value 1.11 | S. cerevisiae deletion strains, locus YKL068W, stronger effect = lower value 0.972 | S. cerevisiae deletion strains, locus YKL085W, strain MDH1 (second series), stronger effect = lower value 1.03 | S. cerevisiae deletion strains, locus YKL085W, strain MDH1, stronger effect = lower value 1.03 | S. cerevisiae deletion strains, locus YKL160W, strain elf1, stronger effect = lower value 0.994 | S. cerevisiae deletion strains, locus YKL190W, strain CNB1, stronger effect = lower value 0.998 | S. cerevisiae deletion strains, locus YKR001C, strain vps1, stronger effect = lower value 0.989 | S. cerevisiae deletion strains, locus YKR026C, strain gcn3, stronger effect = lower value 0.983 | S. cerevisiae deletion strains, locus YKR091W, strain srl3, stronger effect = lower value 0.993 | S. cerevisiae deletion strains, locus YLL001W, strain dnm1, stronger effect = lower value 0.986 | S. cerevisiae deletion strains, locus YLL026W, stronger effect = lower value 0.996 | S. cerevisiae deletion strains, locus YLL041C, strain sdh2, stronger effect = lower value 0.997 | S. cerevisiae deletion strains, locus YLR027C, strain aat2, stronger effect = lower value 0.98 | S. cerevisiae deletion strains, locus YLR039C, strain RIC1, stronger effect = lower value 0.974 | S. cerevisiae deletion strains, locus YLR058C, strain SHM2, stronger effect = lower value 0.999 | S. cerevisiae deletion strains, locus YLR102C, strain apc9, stronger effect = lower value 0.984 | S. cerevisiae deletion strains, locus YLR113W, strain HOG1, stronger effect = lower value 0.958 | S. cerevisiae deletion strains, locus YLR221C, strain rsa3, stronger effect = lower value 0.989 | S. cerevisiae deletion strains, locus YLR258W, strain gsy2, stronger effect = lower value 1 | S. cerevisiae deletion strains, locus YLR262C, strain YPT6 (second series), stronger effect = lower value 1.01 | S. cerevisiae deletion strains, locus YLR262C, strain YPT6, stronger effect = lower value 0.992 | S. cerevisiae deletion strains, locus YLR268W, strain sec22, stronger effect = lower value 0.948 | S. cerevisiae deletion strains, locus YLR320W, strain mms22, stronger effect = lower value 0.991 | S. cerevisiae deletion strains, locus YLR330W, strain CHS5, stronger effect = lower value 0.99 | S. cerevisiae deletion strains, locus YLR342W, strain FKS1 (second series), stronger effect = lower value 1.04 | S. cerevisiae deletion strains, locus YLR342W, strain FKS1, stronger effect = lower value 0.984 | S. cerevisiae deletion strains, locus YLR357W, strain rsc2, stronger effect = lower value 0.969 | S. cerevisiae deletion strains, locus YLR370C, strain arc18, stronger effect = lower value 0.989 | S. cerevisiae deletion strains, locus YLR371W, strain rom2, stronger effect = lower value 0.992 | S. cerevisiae deletion strains, locus YLR384C, strain iki3, stronger effect = lower value 0.994 | S. cerevisiae deletion strains, locus YLR418C, strain cdc73, stronger effect = lower value 0.993 | S. cerevisiae deletion strains, locus YML016C, strain PPZ1, stronger effect = lower value 1 | S. cerevisiae deletion strains, locus YML032C, strain rad52, stronger effect = lower value 0.99 | S. cerevisiae deletion strains, locus YML120C, strain ndi1, stronger effect = lower value 1 | S. cerevisiae deletion strains, locus YML124C, strain tub3, stronger effect = lower value 0.985 | S. cerevisiae deletion strains, locus YMR058W, strain fet3, stronger effect = lower value 0.99 | S. cerevisiae deletion strains, locus YMR078C, strain ctf18, stronger effect = lower value 0.988 | S. cerevisiae deletion strains, locus YMR125W, strain sto1, stronger effect = lower value 0.981 | S. cerevisiae deletion strains, locus YMR129W, stronger effect = lower value 0.982 | S. cerevisiae deletion strains, locus YMR205C, strain PFK2, stronger effect = lower value 0.986 | S. cerevisiae deletion strains, locus YMR223W, strain ubp8, stronger effect = lower value 1.03 | S. cerevisiae deletion strains, locus YMR231W, strain pep5, stronger effect = lower value 0.974 | S. cerevisiae deletion strains, locus YMR263W, strain SAP30, stronger effect = lower value 0.992 | S. cerevisiae deletion strains, locus YMR307W, strain GAS1, stronger effect = lower value 1.1 | S. cerevisiae deletion strains, locus YNL067W, strain RPL9B, stronger effect = lower value 0.975 | S. cerevisiae deletion strains, locus YNL071W, strain lat1, stronger effect = lower value 0.992 | S. cerevisiae deletion strains, locus YNL128W, strain TEP1, stronger effect = lower value 0.986 | S. cerevisiae deletion strains, locus YNL153C, strain GIM3, stronger effect = lower value 0.991 | S. cerevisiae deletion strains, locus YNL183C, strain NPR1, stronger effect = lower value 0.919 | S. cerevisiae deletion strains, locus YNL209W, strain ssb2, stronger effect = lower value 0.984 | S. cerevisiae deletion strains, locus YNL233W, strain BNI4, stronger effect = lower value 0.985 | S. cerevisiae deletion strains, locus YNL248C, strain rpa49, stronger effect = lower value 0.989 | S. cerevisiae deletion strains, locus YNL250W, strain rad50, stronger effect = lower value 0.983 | S. cerevisiae deletion strains, locus YNL271C, strain bni1, stronger effect = lower value 0.984 | S. cerevisiae deletion strains, locus YNL298W, strain CLA4, stronger effect = lower value 0.991 | S. cerevisiae deletion strains, locus YNL307C, strain MCK1, stronger effect = lower value 0.997 | S. cerevisiae deletion strains, locus YNL322C, strain KRE1 (second series), stronger effect = lower value 0.988 | S. cerevisiae deletion strains, locus YNL322C, strain KRE1, stronger effect = lower value 0.984 | S. cerevisiae deletion strains, locus YNR049C, strain mso1, stronger effect = lower value 0.986 | S. cerevisiae deletion strains, locus YNR052C, strain pop2, stronger effect = lower value 0.98 | S. cerevisiae deletion strains, locus YOL006C, strain TOP1, stronger effect = lower value 0.955 | S. cerevisiae deletion strains, locus YOL012C, strain htz1 0.762 | S. cerevisiae deletion strains, locus YOL147C, strain pex11, stronger effect = lower value 0.997 | S. cerevisiae deletion strains, locus YOR001W, strain rrp6, stronger effect = lower value 0.992 | S. cerevisiae deletion strains, locus YOR061W, strain CKA2, stronger effect = lower value 1 | S. cerevisiae deletion strains, locus YOR069W, strain VPS5, stronger effect = lower value 1 | S. cerevisiae deletion strains, locus YOR070C, strain gyp1, stronger effect = lower value 0.986 | S. cerevisiae deletion strains, locus YOR080W, strain dia2, stronger effect = lower value 0.988 | S. cerevisiae deletion strains, locus YOR083W, strain WHI5, stronger effect = lower value 0.995 | S. cerevisiae deletion strains, locus YOR106W, strain vam3, stronger effect = lower value 1.02 | S. cerevisiae deletion strains, locus YOR136W, strain idh2, stronger effect = lower value 0.986 | S. cerevisiae deletion strains, locus YOR144C, strain elg1, stronger effect = lower value 0.982 | S. cerevisiae deletion strains, locus YOR184W, strain ser1, stronger effect = lower value 1.01 | S. cerevisiae deletion strains, locus YOR231W, strain MKK1, stronger effect = lower value 0.942 | S. cerevisiae deletion strains, locus YOR265W, strain rbl2, stronger effect = lower value 0.992 | S. cerevisiae deletion strains, locus YOR270C, strain vph1, stronger effect = lower value 1.03 | S. cerevisiae deletion strains, locus YOR290C, strain snf2, stronger effect = lower value 0.995 | S. cerevisiae deletion strains, locus YOR316C, strain cot1, stronger effect = lower value 0.983 | S. cerevisiae deletion strains, locus YPL051W, strain arl3, stronger effect = lower value 0.983 | S. cerevisiae deletion strains, locus YPL055C, strain LGE1, stronger effect = lower value 0.974 | S. cerevisiae deletion strains, locus YPL078C, strain atp4, stronger effect = lower value 0.997 | S. cerevisiae deletion strains, locus YPL106C, strain sse1, stronger effect = lower value 0.971 | S. cerevisiae deletion strains, locus YPL240C, strain hsp82, stronger effect = lower value 1 | S. cerevisiae deletion strains, locus YPL241C, strain CIN2, stronger effect = lower value 1 | S. cerevisiae deletion strains, locus YPL256C, strain CLN2, stronger effect = lower value 0.927 | S. cerevisiae deletion strains, locus YPR119W, strain clb2, stronger effect = lower value 0.996 | S. cerevisiae deletion strains, locus YPR141C, strain kar3, stronger effect = lower value 0.975 | S. cerevisiae deletion strains, locus YPR163C, strain tif3, stronger effect = lower value 0.986 | S. cerevisiae deletion strains, locus YPR167C, strain met16, stronger effect = lower value 0.982 | S. cerevisiae deletion strains, strain wtn01, stronger effect = lower value 0.982 | S. cerevisiae strains, strain wild type, stronger effect = lower value 0.997
